In the supplement of paper PMC11732987, “Enantioselective OTUD7B fragment discovery through chemoproteomics screening and high-throughput optimisation” (Communications Chemistry, 2025):

Columns and labels:
Experiment in all cases: log2 ratio of Biotin-Ahx-Ub-VS probe labelling (fragment/DMSO); higher = less target engagement (more negative = stronger competition), active = hit call of the paper (q ≤ 0.05, log2 ratio ≤ -1)
Details in all cases: compound concentration: 200 uM; treatment time: 3 h
USP42 = molecular target: T1, USP42 (UniProt Q9H9J4)
T1 sequence (whole entry): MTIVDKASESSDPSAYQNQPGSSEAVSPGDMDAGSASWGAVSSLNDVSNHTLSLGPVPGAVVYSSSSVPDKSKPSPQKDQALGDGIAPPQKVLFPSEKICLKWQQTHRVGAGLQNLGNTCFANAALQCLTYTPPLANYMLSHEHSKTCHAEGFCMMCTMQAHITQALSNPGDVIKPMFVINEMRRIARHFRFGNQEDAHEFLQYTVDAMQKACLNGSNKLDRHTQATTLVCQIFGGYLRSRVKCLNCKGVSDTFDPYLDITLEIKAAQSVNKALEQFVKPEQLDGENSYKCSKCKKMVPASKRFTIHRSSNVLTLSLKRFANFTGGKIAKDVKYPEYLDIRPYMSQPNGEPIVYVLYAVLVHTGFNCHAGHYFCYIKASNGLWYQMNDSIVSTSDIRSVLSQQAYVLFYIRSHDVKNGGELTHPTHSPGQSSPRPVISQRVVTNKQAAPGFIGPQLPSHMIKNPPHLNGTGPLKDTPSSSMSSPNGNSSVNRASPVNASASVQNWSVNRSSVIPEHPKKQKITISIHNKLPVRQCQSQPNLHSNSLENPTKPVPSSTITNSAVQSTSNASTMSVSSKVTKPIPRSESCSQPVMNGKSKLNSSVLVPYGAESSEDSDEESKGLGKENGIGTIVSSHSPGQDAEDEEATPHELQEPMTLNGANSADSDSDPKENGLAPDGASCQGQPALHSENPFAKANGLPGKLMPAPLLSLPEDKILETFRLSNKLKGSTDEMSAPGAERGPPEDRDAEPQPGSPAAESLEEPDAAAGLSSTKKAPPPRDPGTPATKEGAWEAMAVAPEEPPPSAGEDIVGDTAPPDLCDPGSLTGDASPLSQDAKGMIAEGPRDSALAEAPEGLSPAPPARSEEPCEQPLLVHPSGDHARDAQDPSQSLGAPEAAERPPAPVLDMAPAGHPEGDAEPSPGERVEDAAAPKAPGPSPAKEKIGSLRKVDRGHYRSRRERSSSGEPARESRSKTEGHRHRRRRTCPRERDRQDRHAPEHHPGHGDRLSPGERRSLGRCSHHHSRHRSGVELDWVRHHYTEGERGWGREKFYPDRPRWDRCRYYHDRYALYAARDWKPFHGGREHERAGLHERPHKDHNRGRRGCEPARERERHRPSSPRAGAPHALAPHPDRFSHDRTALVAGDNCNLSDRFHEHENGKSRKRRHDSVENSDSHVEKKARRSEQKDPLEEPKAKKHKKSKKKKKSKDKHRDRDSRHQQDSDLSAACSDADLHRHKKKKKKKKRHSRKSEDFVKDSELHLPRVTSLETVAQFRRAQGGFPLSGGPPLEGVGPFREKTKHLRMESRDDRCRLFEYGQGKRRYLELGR
In short: (§1)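 The table lists average log2 ratios of fragment over vehicle, from an unpaired t-test on global-median-normalised Spectronaut label-free quantities. Proteins with ≥2 unique peptides were used. Samples were HEK293T lysate (495 µg) treated in triplicate with fragment at 200 µM or vehicle for 3 h, then with Biotin-Ahx-Ub-VS (0.5 µM final) for 1 h, with labelled DUBs NeutrAvidin-enriched and run by diaPASEF LC-MS/MS.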

USP46 = USP46 (UniProt P62068)
USP46, sequence (P62068 whole entry): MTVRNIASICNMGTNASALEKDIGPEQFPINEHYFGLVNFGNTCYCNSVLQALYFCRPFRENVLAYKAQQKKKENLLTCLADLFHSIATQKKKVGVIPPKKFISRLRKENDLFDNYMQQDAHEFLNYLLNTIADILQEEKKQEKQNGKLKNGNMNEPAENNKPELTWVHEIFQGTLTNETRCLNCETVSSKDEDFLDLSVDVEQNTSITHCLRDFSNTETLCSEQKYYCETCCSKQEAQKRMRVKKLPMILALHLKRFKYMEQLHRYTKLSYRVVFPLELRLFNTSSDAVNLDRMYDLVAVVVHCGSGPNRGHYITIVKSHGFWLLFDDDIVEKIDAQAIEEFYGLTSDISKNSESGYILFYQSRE
In short: as §1

USP47 = molecular target: T2, USP47 (UniProt Q96K76)
T2 sequence (whole entry): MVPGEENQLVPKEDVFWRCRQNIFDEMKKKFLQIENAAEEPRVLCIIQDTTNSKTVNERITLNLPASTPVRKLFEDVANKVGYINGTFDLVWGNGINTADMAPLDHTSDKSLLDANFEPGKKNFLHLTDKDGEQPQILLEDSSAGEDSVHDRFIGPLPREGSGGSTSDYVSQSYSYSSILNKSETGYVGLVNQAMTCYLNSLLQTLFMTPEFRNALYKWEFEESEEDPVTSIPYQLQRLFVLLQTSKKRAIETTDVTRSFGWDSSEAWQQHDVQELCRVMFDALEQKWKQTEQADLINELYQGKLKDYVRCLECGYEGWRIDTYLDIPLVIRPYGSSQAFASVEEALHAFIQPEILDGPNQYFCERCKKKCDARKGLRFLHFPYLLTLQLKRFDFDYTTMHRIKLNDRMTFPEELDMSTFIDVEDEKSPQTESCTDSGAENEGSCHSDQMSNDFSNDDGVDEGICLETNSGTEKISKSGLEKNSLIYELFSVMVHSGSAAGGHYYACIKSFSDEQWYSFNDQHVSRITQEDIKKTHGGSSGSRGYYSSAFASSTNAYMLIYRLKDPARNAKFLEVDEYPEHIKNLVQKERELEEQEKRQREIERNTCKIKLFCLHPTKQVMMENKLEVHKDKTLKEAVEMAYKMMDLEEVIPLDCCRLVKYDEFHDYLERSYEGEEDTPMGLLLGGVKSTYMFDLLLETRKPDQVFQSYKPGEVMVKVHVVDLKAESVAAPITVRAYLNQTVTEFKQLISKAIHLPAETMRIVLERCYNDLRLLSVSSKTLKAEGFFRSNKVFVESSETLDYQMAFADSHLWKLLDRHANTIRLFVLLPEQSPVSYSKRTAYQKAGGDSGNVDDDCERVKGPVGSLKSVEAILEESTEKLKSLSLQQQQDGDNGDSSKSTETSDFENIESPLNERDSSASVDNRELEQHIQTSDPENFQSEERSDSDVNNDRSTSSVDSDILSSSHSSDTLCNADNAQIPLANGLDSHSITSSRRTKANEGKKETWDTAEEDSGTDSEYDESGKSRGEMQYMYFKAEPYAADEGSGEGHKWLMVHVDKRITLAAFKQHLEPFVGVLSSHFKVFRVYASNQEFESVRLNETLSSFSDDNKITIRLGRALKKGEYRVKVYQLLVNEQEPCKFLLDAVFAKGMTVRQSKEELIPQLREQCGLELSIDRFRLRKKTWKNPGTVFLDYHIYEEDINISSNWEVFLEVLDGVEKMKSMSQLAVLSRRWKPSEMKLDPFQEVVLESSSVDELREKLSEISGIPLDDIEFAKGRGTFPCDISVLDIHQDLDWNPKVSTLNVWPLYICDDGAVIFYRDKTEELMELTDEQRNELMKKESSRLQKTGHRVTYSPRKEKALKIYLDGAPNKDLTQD
In short: as §1

USP48 = molecular target: T3, USP48 (UniProt Q86UV5)
T3 sequence (whole entry): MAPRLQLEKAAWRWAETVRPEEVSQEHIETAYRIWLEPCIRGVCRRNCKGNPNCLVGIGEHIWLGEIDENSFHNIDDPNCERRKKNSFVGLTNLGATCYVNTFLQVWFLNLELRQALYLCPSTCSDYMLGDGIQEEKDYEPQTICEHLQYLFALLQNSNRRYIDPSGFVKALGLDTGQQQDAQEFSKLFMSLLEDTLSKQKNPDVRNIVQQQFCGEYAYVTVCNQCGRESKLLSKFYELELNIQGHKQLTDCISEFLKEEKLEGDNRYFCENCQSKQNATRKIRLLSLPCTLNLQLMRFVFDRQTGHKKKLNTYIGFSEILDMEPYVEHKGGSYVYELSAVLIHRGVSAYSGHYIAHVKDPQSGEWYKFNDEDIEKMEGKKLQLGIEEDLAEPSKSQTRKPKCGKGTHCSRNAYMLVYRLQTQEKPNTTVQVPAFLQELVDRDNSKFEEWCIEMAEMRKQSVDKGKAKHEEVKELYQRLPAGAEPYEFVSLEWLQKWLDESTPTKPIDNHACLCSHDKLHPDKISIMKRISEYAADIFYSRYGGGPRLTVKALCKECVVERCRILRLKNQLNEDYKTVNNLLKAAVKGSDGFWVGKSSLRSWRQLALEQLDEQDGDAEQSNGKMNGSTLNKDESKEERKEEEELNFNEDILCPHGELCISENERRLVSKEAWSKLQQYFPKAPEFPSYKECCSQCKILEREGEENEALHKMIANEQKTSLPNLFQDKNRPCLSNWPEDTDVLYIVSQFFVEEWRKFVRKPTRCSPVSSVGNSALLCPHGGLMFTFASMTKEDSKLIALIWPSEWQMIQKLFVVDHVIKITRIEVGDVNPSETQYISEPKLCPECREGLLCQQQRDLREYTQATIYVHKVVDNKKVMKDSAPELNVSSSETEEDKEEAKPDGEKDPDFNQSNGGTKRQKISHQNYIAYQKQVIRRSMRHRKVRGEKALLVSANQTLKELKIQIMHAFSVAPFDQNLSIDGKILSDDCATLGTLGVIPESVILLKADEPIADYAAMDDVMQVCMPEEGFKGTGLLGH
In short: as §1

USP5 = molecular target: T4, USP5 (UniProt P45974)
T4 sequence (whole entry): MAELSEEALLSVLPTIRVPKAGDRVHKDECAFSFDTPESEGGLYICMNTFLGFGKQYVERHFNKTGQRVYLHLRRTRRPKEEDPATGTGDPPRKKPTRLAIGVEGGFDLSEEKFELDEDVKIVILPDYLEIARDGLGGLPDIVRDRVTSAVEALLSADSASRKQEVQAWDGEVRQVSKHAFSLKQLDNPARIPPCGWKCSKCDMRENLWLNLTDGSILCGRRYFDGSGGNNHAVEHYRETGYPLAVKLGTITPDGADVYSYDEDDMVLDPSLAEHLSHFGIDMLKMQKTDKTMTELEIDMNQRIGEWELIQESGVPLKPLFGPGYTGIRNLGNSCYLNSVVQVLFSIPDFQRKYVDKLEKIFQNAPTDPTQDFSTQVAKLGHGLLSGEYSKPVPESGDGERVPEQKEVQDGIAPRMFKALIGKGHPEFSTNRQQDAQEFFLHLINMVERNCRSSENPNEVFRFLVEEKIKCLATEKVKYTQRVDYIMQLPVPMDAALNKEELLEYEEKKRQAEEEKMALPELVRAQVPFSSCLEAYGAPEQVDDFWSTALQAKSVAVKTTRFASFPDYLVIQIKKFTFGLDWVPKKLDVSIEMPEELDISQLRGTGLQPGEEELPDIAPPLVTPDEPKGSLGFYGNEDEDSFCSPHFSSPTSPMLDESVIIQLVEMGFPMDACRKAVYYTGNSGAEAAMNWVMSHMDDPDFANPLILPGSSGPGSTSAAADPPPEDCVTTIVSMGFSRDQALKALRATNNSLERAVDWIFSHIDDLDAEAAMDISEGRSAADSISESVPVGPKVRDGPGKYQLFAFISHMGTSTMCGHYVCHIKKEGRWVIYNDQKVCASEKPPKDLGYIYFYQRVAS
In short: as §1

USP54 = USP54 (UniProt Q70EL1)
USP54, sequence (Q70EL1 whole entry): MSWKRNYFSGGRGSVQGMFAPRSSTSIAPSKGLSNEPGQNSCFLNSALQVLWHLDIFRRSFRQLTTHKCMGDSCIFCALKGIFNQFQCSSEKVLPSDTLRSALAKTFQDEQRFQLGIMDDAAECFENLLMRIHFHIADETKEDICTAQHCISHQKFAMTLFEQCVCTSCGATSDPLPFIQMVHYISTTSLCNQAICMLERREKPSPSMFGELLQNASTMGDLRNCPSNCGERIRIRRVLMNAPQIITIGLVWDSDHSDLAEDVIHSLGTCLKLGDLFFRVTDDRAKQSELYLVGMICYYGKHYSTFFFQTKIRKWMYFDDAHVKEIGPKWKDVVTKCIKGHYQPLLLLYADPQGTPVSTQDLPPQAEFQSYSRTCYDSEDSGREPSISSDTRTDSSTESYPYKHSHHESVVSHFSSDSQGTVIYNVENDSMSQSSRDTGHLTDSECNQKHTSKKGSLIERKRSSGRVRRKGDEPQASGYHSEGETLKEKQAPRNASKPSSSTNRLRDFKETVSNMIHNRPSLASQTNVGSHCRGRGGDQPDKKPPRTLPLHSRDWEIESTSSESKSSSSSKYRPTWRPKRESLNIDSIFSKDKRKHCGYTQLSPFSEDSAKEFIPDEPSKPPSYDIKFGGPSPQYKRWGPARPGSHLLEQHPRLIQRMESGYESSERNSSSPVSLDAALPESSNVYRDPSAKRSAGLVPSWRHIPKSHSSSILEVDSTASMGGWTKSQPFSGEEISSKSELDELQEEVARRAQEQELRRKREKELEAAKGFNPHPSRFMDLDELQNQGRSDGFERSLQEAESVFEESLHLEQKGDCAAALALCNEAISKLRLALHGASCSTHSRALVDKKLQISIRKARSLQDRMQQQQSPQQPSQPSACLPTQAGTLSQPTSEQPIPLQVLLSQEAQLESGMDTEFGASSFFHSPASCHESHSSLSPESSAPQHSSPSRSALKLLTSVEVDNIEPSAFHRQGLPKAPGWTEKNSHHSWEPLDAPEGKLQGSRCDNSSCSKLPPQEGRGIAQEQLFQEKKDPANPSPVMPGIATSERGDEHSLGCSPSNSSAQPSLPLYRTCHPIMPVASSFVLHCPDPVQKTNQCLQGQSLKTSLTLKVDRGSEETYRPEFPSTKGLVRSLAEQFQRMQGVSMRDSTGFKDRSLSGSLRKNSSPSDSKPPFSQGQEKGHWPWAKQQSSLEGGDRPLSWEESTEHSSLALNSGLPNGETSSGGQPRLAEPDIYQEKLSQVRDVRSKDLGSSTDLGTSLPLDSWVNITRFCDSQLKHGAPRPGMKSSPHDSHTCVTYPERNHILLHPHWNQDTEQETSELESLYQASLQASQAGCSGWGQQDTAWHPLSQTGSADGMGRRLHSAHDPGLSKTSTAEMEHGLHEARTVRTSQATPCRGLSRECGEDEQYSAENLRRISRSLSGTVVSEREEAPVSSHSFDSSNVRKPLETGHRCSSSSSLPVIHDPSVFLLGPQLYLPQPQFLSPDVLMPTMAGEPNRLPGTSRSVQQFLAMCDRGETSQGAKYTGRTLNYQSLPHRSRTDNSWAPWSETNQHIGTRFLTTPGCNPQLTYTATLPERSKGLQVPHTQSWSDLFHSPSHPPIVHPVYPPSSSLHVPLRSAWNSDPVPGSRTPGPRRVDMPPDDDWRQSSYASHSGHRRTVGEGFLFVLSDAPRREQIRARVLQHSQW
In short: as §1

USP7 = USP7 (UniProt Q93009)
In short: as §1

USP8 = molecular target: T5, USP8 (UniProt P40818)
T5 sequence (whole entry): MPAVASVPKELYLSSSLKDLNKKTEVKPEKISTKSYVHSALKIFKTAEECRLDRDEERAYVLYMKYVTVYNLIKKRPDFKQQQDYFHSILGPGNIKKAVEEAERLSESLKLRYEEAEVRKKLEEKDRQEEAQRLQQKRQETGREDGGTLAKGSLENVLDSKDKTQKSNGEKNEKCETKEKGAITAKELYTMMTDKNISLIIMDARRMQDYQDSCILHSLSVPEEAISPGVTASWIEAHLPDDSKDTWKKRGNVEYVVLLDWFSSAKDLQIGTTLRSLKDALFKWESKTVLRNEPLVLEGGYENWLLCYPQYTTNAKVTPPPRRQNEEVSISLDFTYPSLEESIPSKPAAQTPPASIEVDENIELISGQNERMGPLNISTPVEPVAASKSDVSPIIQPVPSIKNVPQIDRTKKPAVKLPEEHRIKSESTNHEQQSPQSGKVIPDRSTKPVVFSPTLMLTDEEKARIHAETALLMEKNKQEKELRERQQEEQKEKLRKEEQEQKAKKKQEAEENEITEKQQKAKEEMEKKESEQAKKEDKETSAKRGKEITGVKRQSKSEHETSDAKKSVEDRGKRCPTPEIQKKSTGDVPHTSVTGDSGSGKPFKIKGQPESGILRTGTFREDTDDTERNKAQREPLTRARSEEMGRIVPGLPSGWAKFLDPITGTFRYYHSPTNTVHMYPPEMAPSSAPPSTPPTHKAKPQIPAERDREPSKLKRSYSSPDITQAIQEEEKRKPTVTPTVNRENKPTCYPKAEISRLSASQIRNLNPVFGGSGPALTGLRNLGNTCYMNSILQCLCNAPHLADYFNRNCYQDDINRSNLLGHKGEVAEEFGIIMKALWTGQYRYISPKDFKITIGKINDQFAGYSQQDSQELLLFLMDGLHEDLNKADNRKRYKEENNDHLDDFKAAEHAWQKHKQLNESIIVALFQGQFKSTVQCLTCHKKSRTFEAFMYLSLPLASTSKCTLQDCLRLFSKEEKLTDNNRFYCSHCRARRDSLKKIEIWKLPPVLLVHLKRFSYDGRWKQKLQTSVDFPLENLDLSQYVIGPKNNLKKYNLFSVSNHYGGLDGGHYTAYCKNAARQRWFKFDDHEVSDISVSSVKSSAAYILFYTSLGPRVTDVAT
In short: as §1

USP9X = USP9X (UniProt Q93008)
USP9X, sequence (Q93008 whole entry): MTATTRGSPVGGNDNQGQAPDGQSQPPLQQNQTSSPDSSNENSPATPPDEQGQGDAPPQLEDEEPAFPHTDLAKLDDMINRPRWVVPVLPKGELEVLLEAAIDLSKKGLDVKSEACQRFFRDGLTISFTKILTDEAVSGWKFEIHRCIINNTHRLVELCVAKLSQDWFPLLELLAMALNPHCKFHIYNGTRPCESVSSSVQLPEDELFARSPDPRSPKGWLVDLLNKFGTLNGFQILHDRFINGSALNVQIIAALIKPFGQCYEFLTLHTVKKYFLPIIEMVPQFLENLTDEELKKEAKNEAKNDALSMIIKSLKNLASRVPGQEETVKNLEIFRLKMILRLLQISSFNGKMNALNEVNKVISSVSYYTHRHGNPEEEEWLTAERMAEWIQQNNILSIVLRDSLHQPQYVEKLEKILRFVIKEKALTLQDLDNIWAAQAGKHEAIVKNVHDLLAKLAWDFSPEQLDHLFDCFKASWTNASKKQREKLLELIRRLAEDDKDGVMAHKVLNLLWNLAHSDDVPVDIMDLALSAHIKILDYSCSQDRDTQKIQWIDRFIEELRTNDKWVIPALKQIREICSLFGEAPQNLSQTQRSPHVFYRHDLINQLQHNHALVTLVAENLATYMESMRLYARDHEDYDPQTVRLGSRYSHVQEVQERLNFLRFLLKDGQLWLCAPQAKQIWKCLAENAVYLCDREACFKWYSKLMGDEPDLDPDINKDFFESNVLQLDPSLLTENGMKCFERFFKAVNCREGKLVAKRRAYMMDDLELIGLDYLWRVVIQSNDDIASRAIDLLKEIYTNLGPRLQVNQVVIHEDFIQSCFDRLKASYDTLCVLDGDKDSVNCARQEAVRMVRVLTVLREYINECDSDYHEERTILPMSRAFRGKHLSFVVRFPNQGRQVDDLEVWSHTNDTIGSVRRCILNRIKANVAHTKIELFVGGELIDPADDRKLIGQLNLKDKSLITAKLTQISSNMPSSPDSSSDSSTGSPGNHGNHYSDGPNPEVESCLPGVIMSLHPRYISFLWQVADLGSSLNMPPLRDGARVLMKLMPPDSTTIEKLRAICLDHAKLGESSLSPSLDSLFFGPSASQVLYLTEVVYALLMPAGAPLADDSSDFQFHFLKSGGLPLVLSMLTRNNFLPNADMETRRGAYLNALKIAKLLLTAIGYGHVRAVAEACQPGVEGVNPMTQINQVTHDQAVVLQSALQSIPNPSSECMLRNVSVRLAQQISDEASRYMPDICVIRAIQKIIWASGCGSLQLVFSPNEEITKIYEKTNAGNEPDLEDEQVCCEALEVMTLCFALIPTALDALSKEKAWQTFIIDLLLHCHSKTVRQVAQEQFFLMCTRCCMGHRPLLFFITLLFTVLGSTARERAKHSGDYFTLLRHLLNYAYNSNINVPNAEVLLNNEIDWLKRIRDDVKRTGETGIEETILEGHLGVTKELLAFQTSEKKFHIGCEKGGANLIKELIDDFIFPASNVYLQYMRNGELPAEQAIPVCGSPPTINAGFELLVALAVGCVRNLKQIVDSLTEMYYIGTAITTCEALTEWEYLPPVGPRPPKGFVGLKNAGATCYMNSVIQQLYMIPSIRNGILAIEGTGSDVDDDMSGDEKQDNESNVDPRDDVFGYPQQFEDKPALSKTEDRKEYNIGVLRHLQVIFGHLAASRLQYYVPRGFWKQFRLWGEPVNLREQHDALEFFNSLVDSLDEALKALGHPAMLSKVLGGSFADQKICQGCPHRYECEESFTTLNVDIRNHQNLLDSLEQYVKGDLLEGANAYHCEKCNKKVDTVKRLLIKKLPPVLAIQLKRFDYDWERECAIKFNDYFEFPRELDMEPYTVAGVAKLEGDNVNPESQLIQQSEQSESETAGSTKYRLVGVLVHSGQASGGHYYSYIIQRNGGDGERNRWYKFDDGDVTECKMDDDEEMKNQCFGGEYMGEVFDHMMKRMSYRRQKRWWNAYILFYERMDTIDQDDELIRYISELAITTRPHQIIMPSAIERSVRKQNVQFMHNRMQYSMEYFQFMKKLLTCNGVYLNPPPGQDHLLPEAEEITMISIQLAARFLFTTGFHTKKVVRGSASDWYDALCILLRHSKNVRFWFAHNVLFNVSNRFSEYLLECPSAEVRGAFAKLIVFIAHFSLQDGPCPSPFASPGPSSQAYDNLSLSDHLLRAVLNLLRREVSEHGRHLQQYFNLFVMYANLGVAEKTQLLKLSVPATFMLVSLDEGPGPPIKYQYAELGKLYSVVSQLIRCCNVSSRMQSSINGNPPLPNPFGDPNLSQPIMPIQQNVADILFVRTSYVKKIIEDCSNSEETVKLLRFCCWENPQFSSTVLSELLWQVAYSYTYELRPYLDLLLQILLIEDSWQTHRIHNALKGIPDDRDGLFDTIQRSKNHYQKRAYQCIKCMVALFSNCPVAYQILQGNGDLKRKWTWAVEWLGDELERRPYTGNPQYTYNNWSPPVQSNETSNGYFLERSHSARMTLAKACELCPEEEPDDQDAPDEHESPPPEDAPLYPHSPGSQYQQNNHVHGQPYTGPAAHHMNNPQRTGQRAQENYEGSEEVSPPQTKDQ
In short: as §1

UniProt O00487 = molecular target: UniProt O00487
UniProt O00487, sequence (O00487 whole entry): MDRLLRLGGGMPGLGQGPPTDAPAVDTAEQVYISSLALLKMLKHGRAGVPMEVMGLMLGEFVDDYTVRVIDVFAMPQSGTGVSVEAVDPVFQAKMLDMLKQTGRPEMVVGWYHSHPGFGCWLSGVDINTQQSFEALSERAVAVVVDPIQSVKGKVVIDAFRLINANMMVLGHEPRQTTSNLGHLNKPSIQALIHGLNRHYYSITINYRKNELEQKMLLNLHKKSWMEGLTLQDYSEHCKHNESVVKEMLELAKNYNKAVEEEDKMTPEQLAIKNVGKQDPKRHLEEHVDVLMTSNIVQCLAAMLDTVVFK
In short: as §1

Measured: log2 ratio of Biotin-Ahx-Ub-VS probe labelling

CC(NC(=O)CCl)c1noc(Cc2ccccc2)n1 (stereo not given)
inactive: USP42 0.115 | USP46 -0.0371 | USP47 0.0165 | USP48 -0.394 | USP5 -0.388 | USP54 0.507 | USP7 -0.475 | USP8 -0.579 | USP9X -0.262 | UniProt O00487 -0.231
